The campaign covered roughly 5,500 compounds. About 2,000 (36%) were called active. Roughly 18% stayed inconclusive and do not appear here. Rule as the data show it: active = normalized growth mostly below about 0.91 (no sharp cut-off); inconclusive = no clear call, values can overlap the other calls; inactive = mostly above about 0.92. The list shows a part of the results.
Assay: chemical genetic growth profiling, strain panel (AID 1159580);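 also: tested at 20 µM; growth read once vehicle control cultures reached saturation at 30 °C; 1 = growth at the plate median or of vehicle wells; lower values mean less growth of the strain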
Conditions: growth OD

Measured: normalized growth

COP(N)(=O)SC (configuration not stated)
inactive: S. cerevisiae deletion strains, locus YJR075W, strain HOC1, active compounds read low 1.01 | S. cerevisiae deletion strains, locus YKL009W, strain mrt4, active compounds read low 1 | S. cerevisiae deletion strains, locus YKL068W, active compounds read low 0.999 | S. cerevisiae deletion strains, locus YKL085W, strain MDH1 (second series), active compounds read low 1 | S. cerevisiae deletion strains, locus YKL085W, strain MDH1, active compounds read low 1 | S. cerevisiae deletion strains, locus YKL160W, strain elf1, active compounds read low 0.995 | S. cerevisiae deletion strains, locus YKL190W, strain CNB1, active compounds read low 1 | S. cerevisiae deletion strains, locus YKR001C, strain vps1, active compounds read low 1.03 | S. cerevisiae deletion strains, locus YKR026C, strain gcn3, active compounds read low 0.995 | S. cerevisiae deletion strains, locus YKR091W, strain srl3, active compounds read low 1 | S. cerevisiae deletion strains, locus YLL001W, strain dnm1, active compounds read low 0.981 | S. cerevisiae deletion strains, locus YLL026W, active compounds read low 0.996 | S. cerevisiae deletion strains, locus YLL041C, strain sdh2, active compounds read low 1 | S. cerevisiae deletion strains, locus YLR027C, strain aat2, active compounds read low 0.999 | S. cerevisiae deletion strains, locus YLR039C, strain RIC1, active compounds read low 1.04 | S. cerevisiae deletion strains, locus YLR058C, strain SHM2, active compounds read low 1.01 | S. cerevisiae deletion strains, locus YLR102C, strain apc9, active compounds read low 1.02 | S. cerevisiae deletion strains, locus YLR113W, strain HOG1, active compounds read low 0.963 | S. cerevisiae deletion strains, locus YLR221C, strain rsa3, active compounds read low 0.991 | S. cerevisiae deletion strains, locus YLR258W, strain gsy2, active compounds read low 1.01 | S. cerevisiae deletion strains, locus YLR262C, strain YPT6 (second series), active compounds read low 1.01 | S. cerevisiae deletion strains, locus YLR262C, strain YPT6, active compounds read low 1.02 | S. cerevisiae deletion strains, locus YLR268W, strain sec22, active compounds read low 1.01 | S. cerevisiae deletion strains, locus YLR320W, strain mms22, active compounds read low 1.01 | S. cerevisiae deletion strains, locus YLR330W, strain CHS5, active compounds read low 1 | S. cerevisiae deletion strains, locus YLR342W, strain FKS1 (second series), active compounds read low 1.03 | S. cerevisiae deletion strains, locus YLR342W, strain FKS1, active compounds read low 1.01 | S. cerevisiae deletion strains, locus YLR357W, strain rsc2, active compounds read low 1.02 | S. cerevisiae deletion strains, locus YLR370C, strain arc18, active compounds read low 1.01 | S. cerevisiae deletion strains, locus YLR371W, strain rom2, active compounds read low 1.02 | S. cerevisiae deletion strains, locus YLR384C, strain iki3, active compounds read low 1 | S. cerevisiae deletion strains, locus YLR418C, strain cdc73, active compounds read low 1.01 | S. cerevisiae deletion strains, locus YML016C, strain PPZ1, active compounds read low 0.992 | S. cerevisiae deletion strains, locus YML032C, strain rad52, active compounds read low 1.03 | S. cerevisiae deletion strains, locus YML120C, strain ndi1, active compounds read low 1 | S. cerevisiae deletion strains, locus YML124C, strain tub3, active compounds read low 1.01 | S. cerevisiae deletion strains, locus YMR058W, strain fet3, active compounds read low 1.01 | S. cerevisiae deletion strains, locus YMR078C, strain ctf18, active compounds read low 1.02 | S. cerevisiae deletion strains, locus YMR125W, strain sto1, active compounds read low 1.01 | S. cerevisiae deletion strains, locus YMR129W, active compounds read low 0.992 | S. cerevisiae deletion strains, locus YMR205C, strain PFK2, active compounds read low 1.02 | S. cerevisiae deletion strains, locus YMR223W, strain ubp8, active compounds read low 1.02 | S. cerevisiae deletion strains, locus YMR231W, strain pep5, active compounds read low 1.01 | S. cerevisiae deletion strains, locus YMR263W, strain SAP30, active compounds read low 0.994 | S. cerevisiae deletion strains, locus YMR307W, strain GAS1, active compounds read low 1.02 | S. cerevisiae deletion strains, locus YNL067W, strain RPL9B, active compounds read low 0.99 | S. cerevisiae deletion strains, locus YNL071W, strain lat1, active compounds read low 1 | S. cerevisiae deletion strains, locus YNL128W, strain TEP1, active compounds read low 0.991 | S. cerevisiae deletion strains, locus YNL153C, strain GIM3, active compounds read low 0.996 | S. cerevisiae deletion strains, locus YNL183C, strain NPR1, active compounds read low 0.985 | S. cerevisiae deletion strains, locus YNL209W, strain ssb2, active compounds read low 1 | S. cerevisiae deletion strains, locus YNL233W, strain BNI4, active compounds read low 0.992 | S. cerevisiae deletion strains, locus YNL248C, strain rpa49, active compounds read low 0.969 | S. cerevisiae deletion strains, locus YNL250W, strain rad50, active compounds read low 1.01 | S. cerevisiae deletion strains, locus YNL271C, strain bni1, active compounds read low 1.01 | S. cerevisiae deletion strains, locus YNL298W, strain CLA4, active compounds read low 1.02 | S. cerevisiae deletion strains, locus YNL307C, strain MCK1, active compounds read low 1.03 | S. cerevisiae deletion strains, locus YNL322C, strain KRE1 (second series), active compounds read low 1 | S. cerevisiae deletion strains, locus YNL322C, strain KRE1, active compounds read low 0.999 | S. cerevisiae deletion strains, locus YNR049C, strain mso1, active compounds read low 0.996 | S. cerevisiae deletion strains, locus YNR052C, strain pop2, active compounds read low 1.02 | S. cerevisiae deletion strains, locus YOL006C, strain TOP1, active compounds read low 1.03 | S. cerevisiae deletion strains, locus YOL012C, strain htz1 0.95 | S. cerevisiae deletion strains, locus YOL147C, strain pex11, active compounds read low 1.02 | S. cerevisiae deletion strains, locus YOR001W, strain rrp6, active compounds read low 0.979 | S. cerevisiae deletion strains, locus YOR061W, strain CKA2, active compounds read low 0.994 | S. cerevisiae deletion strains, locus YOR069W, strain VPS5, active compounds read low 1 | S. cerevisiae deletion strains, locus YOR070C, strain gyp1, active compounds read low 1.01 | S. cerevisiae deletion strains, locus YOR080W, strain dia2, active compounds read low 1 | S. cerevisiae deletion strains, locus YOR083W, strain WHI5, active compounds read low 0.999 | S. cerevisiae deletion strains, locus YOR106W, strain vam3, active compounds read low 0.993 | S. cerevisiae deletion strains, locus YOR136W, strain idh2, active compounds read low 1.01 | S. cerevisiae deletion strains, locus YOR144C, strain elg1, active compounds read low 1.01 | S. cerevisiae deletion strains, locus YOR184W, strain ser1, active compounds read low 1.03 | S. cerevisiae deletion strains, locus YOR231W, strain MKK1, active compounds read low 1.05 | S. cerevisiae deletion strains, locus YOR265W, strain rbl2, active compounds read low 1.01 | S. cerevisiae deletion strains, locus YOR270C, strain vph1, active compounds read low 0.987 | S. cerevisiae deletion strains, locus YOR290C, strain snf2, active compounds read low 1 | S. cerevisiae deletion strains, locus YOR316C, strain cot1, active compounds read low 1.01 | S. cerevisiae deletion strains, locus YPL051W, strain arl3, active compounds read low 1 | S. cerevisiae deletion strains, locus YPL055C, strain LGE1, active compounds read low 0.984 | S. cerevisiae deletion strains, locus YPL078C, strain atp4, active compounds read low 0.986 | S. cerevisiae deletion strains, locus YPL106C, strain sse1, active compounds read low 1 | S. cerevisiae deletion strains, locus YPL240C, strain hsp82, active compounds read low 1 | S. cerevisiae deletion strains, locus YPL241C, strain CIN2, active compounds read low 0.994 | S. cerevisiae deletion strains, locus YPL256C, strain CLN2, active compounds read low 1.06 | S. cerevisiae deletion strains, locus YPR119W, strain clb2, active compounds read low 1.01 | S. cerevisiae deletion strains, locus YPR141C, strain kar3, active compounds read low 1.01 | S. cerevisiae deletion strains, locus YPR163C, strain tif3, active compounds read low 1.02 | S. cerevisiae deletion strains, locus YPR167C, strain met16, active compounds read low 1.01 | S. cerevisiae deletion strains, strain wtn01, active compounds read low 1.01 | S. cerevisiae strains, strain wild type, active compounds read low 0.996
